Screen size: about 400,000 compounds; about 1,900 (0.47%) were called active. Entries that show only a call come without a potency. Another 14% or so got no clear call; they are omitted. The call rests on the fitted dose curve; in most records, active means well fitted cell-killing curve with a large enough effect; inconclusive means small, poorly fitted or top-dose-only effect, or effect the other way; inactive means no such curve, though single readings can be large or run the other way. For the sample, actives were picked, then their nearest neighbours and some compounds at random.
Test: Viability Counterscreen for Primary qHTS for Inhibitors of ATXN expression; further: nearly all actives have a fitted effect of over 40% in size
Details: S2 cells (HEK-293 line with an ATXN2-luciferase reporter) viability, CellTiter-Fluor protease fluorescence, 24 h; series mostly up to 56.7 µM
Potency means the concentration at half of the fitted maximal effect.

| Compound | Potency |
| --- | --- |
| O[C@H]1C[C@H](c2ccc(Cl)cc2)N(Cc2cccs2)C[C@@H]1n1cc(C2CC2)nn1 | 22.4 µM (active) |
| C[C@@H]1CCC[C@H](C)N1CCCC(O)(c1ccccc1)c1ccccn1 (stereo not given in full) | inactive |
| Cc1cccc(CNC(=O)c2cnn(-c3nccc(-c4ccccc4F)n3)c2C2CC2)n1 | inactive |
| O=[N+]([O-])c1c(NCCO)cc(Sc2nc3ccccc3s2)c2nonc12 | 20 µM (active) |
| COc1ccc(NC(=O)C2(C)Cc3c(-c4cccc(NC(C)=O)c4)ccnc3O2)cc1OC (stereo not given) | inactive |
| CCc1nc2c(OCCOc3ccccc3)cccn2c1N(C=O)Cc1ccc(OC)cc1 | inactive |
| COc1cc(C(=O)N2CCC(c3ccncc3)CC2)cc(OC)c1OC | inactive |
| COc1ccccc1Cc1c(-c2ccc(Cl)cc2)nc2ccc(Cl)cn12 | inactive |
| COC(=O)c1c(C)c(C)nc(N)c1C#N | inactive |
| Oc1ccc2ccccc2c1N=Nc1nccs1 | 15.8 µM (active) |
| CC(C(=O)O)c1ccc(C2CCCCC2)c2ccccc12 (stereo not given) | inactive |
| CCS(=O)(=O)Nc1cc(C(=O)N2C[C@@H](C)O[C@@H](C)C2)c2c(c1)nc(-c1ccccc1)n2C | inactive |
| CN(C)c1nccc(NCc2ccccc2)c1C#N | inactive |
| COC(=O)c1nc(NC(=O)c2ccccc2)n[nH]1 | inactive |
| CCCc1c2oc(C(=O)O)cc(=O)c2cc2c(=O)cc(C(=O)O)n(CC)c12 | inactive |
| OC[C@@H]1CN(Cc2ccncc2)C[C@H](n2cnc3c(N4CCN(c5ccccc5)CC4)ncnc32)O1 | inactive |
| FC(F)(F)c1cccc(-c2cn[nH]c2C2CCCN(Cc3cccn3-c3ccccn3)C2)c1 (stereo not given) | inactive |
| COC(=O)c1cc(OC)ccc1-c1ccc(OC)cc1 | inactive |
| CCOC(=O)C1=C(c2ccc(OC)cc2)C(=O)c2ccccc2C1=O | 6.31 µM (active) |
| O=C(OCC(O)CO)c1ccccc1Nc1ccnc2c(C(F)(F)F)cccc12 (stereo not given) | inactive |
| O=C1/C(=C\c2ccc([N+](=O)[O-])cc2)CS(=O)(=O)C/C1=C/c1ccc([N+](=O)[O-])cc1 | 2.67 µM (active) |
| CCC1CN(CCNC(=O)c2ccsc2)Cc2cc(OC)ccc2O1 (stereo not given) | inactive |
| C=CCC[C@H](Cc1ccc(F)cc1)C(=O)OC[C@@H](NC(=O)[C@@H](CC=C)CC(=O)N[C@H](CO)Cc1ccccc1)C(C)(C)C | 31.6 µM (active) |
| COc1ccc(NC(=O)C2CCC(CNS(=O)(=O)c3csc(C(N)=O)c3)CC2)cc1OC (stereo not given) | inactive |

| Compound | Potency |
| --- | --- |
| Cc1cc(C)cc(CN2CCc3nnc(C(NS(C)(=O)=O)C(C)C)n3CC2)c1 (stereo not given) | inactive |
| CCC1(C2CCN(Cc3cccnc3)CC2)NC(=O)N(CC2COc3ccccc3O2)C1=O (stereo not given) | inactive |
| Cc1ccc(-c2ccnc(-n3ncc(C(=O)N(C)Cc4cccc5ncccc45)c3C3CC3)n2)o1 | inactive |
| CCOC(=O)[C@]12CCC=C1N(Cc1cccc3ccccc13)C(=O)[C@H](CC(=O)NCc1cccc(C(F)(F)F)c1)C2 | inactive |
| COc1ccc2nc(-c3ccccn3)ccc2c1 | inactive |
| COc1cc(C)c(CN2CCc3nnc(C(C)NC(=O)c4cccnc4)n3CC2)cc1C (stereo not given) | inactive |
| C#Cc1ccc(NC(=O)C2(C)CCN2C(=O)Cc2ccc(-c3ccccc3)cc2)cc1 (stereo not given) | inactive |
| COc1ccccc1-c1ccnc(-n2ncc(C(=O)NCCc3ccncc3)c2C)n1 | inactive |
| CCc1nc2c(OCc3ccc(F)c(F)c3)cccn2c1N(C)C(=O)c1ccco1 | inactive |
| CCCCC(=O)N(C)c1c(CC)nc2c(OCc3ccc(Cl)cc3Cl)cccn12 | inactive |
| CC1(C)OC[C@@H](COC(=O)CCc2ccc(OC[C@@H](O)CNCCNC(=O)N3CCOCC3)cc2)O1 | inactive |
| CCCCNC(=O)C1CCC(CNS(=O)(=O)c2ccc(NC(C)=O)cc2)CC1 (stereo not given) | inactive |
| CCCS(=O)(=O)NCc1c(C)ncc2c1CCN(C(=O)c1ccc(F)c(F)c1)C2 | inactive |
| CCOc1ccc(-n2nc3ccc(NC(=O)c4ccc(OC)c(Cl)c4)cc3n2)cc1 | inactive |
| O=C(/C=C/Sc1ncn[nH]1)c1ccc(Cl)cc1 | 25.1 µM (active) |
| CC(=O)OC[C@H]1O[C@@H](O[C@H]2[C@H](O)[C@@H](OC(=O)c3ccccc3C(=O)O)[C@H](O)O[C@@H]2COC(C)=O)[C@H](O)[C@@H](OC(=O)c2ccccc2C(=O)O)[C@@H]1O | inactive |
| Oc1[nH]c2ccccc2c1N=Nc1c(F)c(F)c(F)c(F)c1F | inactive |
| Cc1cc(NC(=O)C2CCC(CNS(=O)(=O)c3ccc(Br)s3)CC2)ccc1Br (stereo not given) | 35.5 µM (active) |
| COc1ccc(CCN2C(=O)C(C)=C(C)C2=O)cc1OC | inactive |
| CC1CN(C(=O)c2ccc([N+](=O)[O-])s2)CC(C)O1 (stereo not given) | inactive |
| COC(=O)c1nn(-c2cccc(Cl)c2)ccc1=O | inactive |
| CCOP(=O)(OCC)C(Cc1ccccc1)N=C(c1ccccc1)c1ccccc1 (stereo not given) | inactive |
| COc1cccc(NC(=O)c2ccc3c(SCC(=O)O)c4c(nc3c2)CCCC4)c1 | inactive |
| Cc1nnc(C(=O)NC(C)(C)c2nc(C(=O)NCc3ccc(F)cc3)c(O)c(=O)n2C)o1 | inactive |

| Compound | Potency |
| --- | --- |
| CCN1CCN(C(=O)N[C@@H](C(=O)N[C@@H]2C(=O)N3[C@@H]2SC(C)(C)[C@H]3C(=O)O)c2ccccc2)C(=O)C1=O | inactive |
| COc1cccc2[nH]c(C(=O)NCCc3ccccc3)cc12 | inactive |
| COc1ccc(-n2c(CNC(=O)c3cc(C(F)(F)F)ccc3Cl)nnc2SC)cc1 | inactive |
| COCCSc1nnc(NC(=O)CCS(=O)(=O)Cc2ccccc2)s1 | inactive |
| CCOC(=O)[C@]12CCC=C1N(CCC1=CCCCC1)C(=O)[C@H](CC(=O)NCc1ccc(C)o1)C2 | inactive |
| COc1cccc(NC(=O)C2CCN(c3cc(C)nc4c(-c5ccc(Cl)cc5)c(C)nn34)CC2)c1 | inactive |
| CCN(CC)c1ccc(/C=N/NC(=O)c2cnccn2)c(O)c1 | 7.94 µM (active) |
| O=C(c1cn(CC2CCCN(Cc3cc4ccccc4s3)C2)nn1)N1CCCC1 (stereo not given) | inactive |
| CC(O)CNCCOc1cccc(Oc2ccccc2)c1 (stereo not given) | inactive |
| COc1ccc(/C(C)=N\NC(=O)c2ccc(-c3ccccc3)cc2)c(F)c1 | inactive |
| CNN/C(N=Cc1ccc([N+](=O)[O-])s1)=N\S(=O)(=O)c1cc(C)c(Cl)cc1SCc1ccccc1 | inactive |
| COC(=O)[C@@H]1C[C@H](NC(=O)c2ccccc2C(F)(F)F)CN1Cc1cccc(O)c1 | inactive |
| CCOC(=O)[C@]12CCCC=C1N(Cc1ccc3c(c1)OCO3)C(=O)[C@H](CC(=O)NCc1cccs1)C2 | inactive |
| CS(=O)(=O)NC(=O)CCC/C=C\C[C@H]1C(=O)C[C@@H](O)[C@@H]1/C=C/[C@H](O)COc1ccccc1 | inactive |
| COc1ccc(NC(=O)C/C(C)=N/NC(=O)c2cnccn2)cc1Cl | inactive |
| CCCCN1C(=O)C(C)=C(C)C1OCCc1ccc(OC)c(OC)c1 (stereo not given) | inactive |
| CC[C@]1(O)C[C@@H]2CN(CCc3c([nH]c4ccccc34)[C@@](C(=O)OC)(c3cc4c(cc3OC)N(C)[C@H]3[C@@](O)(C(=O)OC)[C@H](OC(C)=O)[C@]5(CC)C=CCN6CC[C@]43[C@@H]65)C2)C1 | 1 µM (active) |
| Cc1ccc2c(C)nc(N3CCCC(C(=O)NC(C)(C)CO)C3)nc2c1 (stereo not given) | inactive |
| CCOC(=O)N(C)c1c(CC)nc2c(OCc3ccccc3C(=O)OC)cccn12 | inactive |
| Cc1nc2c(OCc3ccc(Cl)cc3Cl)cccn2c1N(C)CC1CC1 | 20 µM (active) |
| CCC(CO)Oc1cc(NC(=O)c2ccc(Cl)cc2)c2ncn(C(C)C)c2c1 (stereo not given) | inactive |
| CCCOc1ccc(F)cc1-c1cc(C(=O)NCc2ccc(F)cc2)[nH]n1 | inactive |
| Cc1ncc2c(c1CNS(=O)(=O)N(C)C)CCN(C(=O)c1ccccc1F)C2 | inactive |
| CCCCN1CC(c2nc3ccccc3n2CCCCOc2ccc(C)cc2C)CC1=O (stereo not given) | 25.1 µM (active) |

| Compound | Potency |
| --- | --- |
| COc1cc(NC(=O)c2[nH]cnc2C(N)=O)cc(C(=O)Nc2cccc(C(F)(F)F)c2)c1 | 10 µM (active) |
| COc1ccccc1C1CN(Cc2ccccc2O)Cc2ccccc2O1 (stereo not given) | inactive |
| Cc1coc2c(O)cc3c(c12)OC1(N2CCCCC2)C(=O)NCCCC31 (stereo not given) | 31.6 µM (active) |
| CC1=NNC(=O)C1CCC(=O)N/N=C(\C)c1ccc(Cl)cc1 (stereo not given) | inactive |
| CCS(=O)(=O)c1ncc(N(Cc2ccc(F)cc2)Cc2ccco2)c(C(=O)Nc2cc(C)ccc2C)n1 | inactive |
| CCC1CN(CCNC(=O)c2cccc(C)n2)Cc2cc(OC)ccc2O1 (stereo not given) | inactive |
| CCc1nc2c(OCc3ccc(Cl)cc3Cl)cccn2c1N(C)C(=O)C(C)C | 22.4 µM (active) |
| Cn1c(=O)c2c(ncn2CCc2ccccc2)n(C)c1=O | inactive |
| CCOc1ccc(NC(=O)CSc2nncn2C)cc1 | inactive |
| C#Cc1cc(N2CCN(C(=O)c3ccoc3)CC2)n2nc(-c3cccc(Cl)c3)cc2n1 | 15.8 µM (active) |
| CC(=O)Nc1cncc(-c2ccccc2CO)n1 | inactive |
| COc1ccc(NC(=O)C2Cc3c(-c4ccc5c(c4)OCO5)ccnc3O2)cn1 (stereo not given) | inactive |
| CCOc1ccc(NC(=O)CSc2c3c(nc4ccccc24)CCCC3)cc1 | 25.1 µM (active) |
| CC(C)(C)C1CCc2c(sc(NC(=O)c3ccccc3F)c2C(=O)N2CCCCC2)C1 (stereo not given) | inactive |
| O=C(NCC1Cc2cc(F)cc(-c3cnccn3)c2O1)C1COc2ccccc2O1 (stereo not given) | inactive |
| CCOc1ccc(N2CC(c3nc4ccccc4n3CCOc3ccc(OC)cc3)CC2=O)cc1 (stereo not given) | inactive |
| O=C(NC(=O)c1ccccc1)Nc1ccccc1O | inactive |
| COc1cc2[nH]c(C)c(CCN3CCN(c4ccccc4)CC3)c2cc1OC | inactive |
| CCCCNC(=O)C(C)N(CCN(C)C)C(=O)CCCCCN1C(=O)NC(c2ccc(Cl)cc2)C(C(=O)OCc2ccccc2)=C1C (stereo not given) | 22.4 µM (active) |
| COC(=O)c1ccc(CN2C(=O)C(Cc3ccccc3)ON=C2c2ncccc2C)o1 (stereo not given) | inactive |
| CCOc1ccc(NC(=O)CSc2nc3ccccc3c(=O)n2Cc2cccs2)cc1 | inactive |
| CCOc1ccc(NC(=O)c2nc(SCC)ncc2Cl)cc1 | inactive |
| O=C(NCCN1CCOCC1)c1cnn(-c2nccc(-c3cccs3)n2)c1C1CC1 | inactive |

Source: PubChem BioAssay AID651635 (National Center for Advancing Translational Sciences (NCATS), 2012)
